From the supplement of paper PMC6555819

test system: VDR:RXRa (NR concentration 270 nM, RXRa partner concentration 90 nM); experiment: PBM binding z-score (relative to random genomic background probes); higher = stronger binding; sequences stand for … in GC…GCGATTGACAGCGTAGAATGAAGG
Procedure: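 Protein-binding microarray (Agilent 4x180K custom design, double-stranded 60-nt probes: 5' GC cap, 34-nt variable region, 24-nt constant primer region; full probe sequence given). Purified or IVT nuclear receptor:RXRα heterodimers (3:1 NR:RXRα, mostly 270:90 nM) or homodimers were incubated for 1 h in PBS with 2% milk and no ligand, then detected with Alexa488 antibodies. Fluorescence from o1-orientation probes (~5 replicates averaged) was converted to z-scores against 500 random hg19 background probes. Variable regions are seed direct-repeat (DR0–DR5) sites, all their single-nucleotide variants and half-site ablations.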

Row | Sequence | PBM binding z-score
1 | ACTAGTTGGTCAGCTGAGGTCACACATAATTCGG | 4.49
2 | CCTTACGGGTCACACCAGGTTATAGCATCGGAGT | 4.89
3 | TCATAAAGGTAATACAGGTGAAAGTCGGCATCTA | 1.72
4 | CCGACTGGGGCAGAAAGGTTACCAAACCATCCGG | 0.877
5 | TATACAGGGTTAAAGGCCAGAGTACGAATGTCGA | 2.09
6 | CGTCCAAGGTCAATGCTTGGTCAGTGAAAGCATT | 3.69
7 | CGTCCAAGGTCACAGGTCAGTGAAGAGATGACGG | 4.91
8 | AGAATGAGGTTACCAAAGATCAAGGAAACGCTTG | 1.81
9 | CAAACTAGGTCACAAAGGTCAAAGTCCGTGCGTA | 7.28
10 | ACAGACAGGTGATGAGGGTAACTCAGGCTATCAT | 0.16
11 | CCTAGTTGGTCAGGAGGTCACACAGCGGATATGA | 3.94
12 | CCTAACAGGCCAGGGTCACTCAAGCATTTCGCTT | 2.86
13 | TCTTGTAGATCAGTAGGTTAAGAAAGCTGGCCAA | 0.673
14 | AGAATGAGGTTATACGTAGATCAGAGAAGAAAGT | 1.29
15 | AGTCAAAGTTCAGGACGGGGTAACGTAAAGCACG | 3.34
16 | CAAACTAGGTCACGAAAGGTCACAGTCGAATGAC | 6.75
17 | CCGCCTGGGGCAAAGGTTACCATACTCAGTACGA | 1.48
18 | CCTACTGGGCCAAAAAGGTTATTGATGCCGATAA | 1.6
19 | CCTGCTAGGTCAATGGTCACCTAAAGCAGCTCGC | 1.45
20 | GCAGATAGGTGAAACGCAGGTAACTCAGGGTGGC | -0.534

Row | Sequence | PBM binding z-score
21 | GCTTCTAGGTCAGGTTGGTCAGCTAACGGGTACG | 0.953
22 | ATAGGTAGGTTACATCCGGGTCATTCAGGCTATG | 4.21
23 | ACTATTAGTTGCCTTAGGGCAACCGATACGACGC | -0.026
24 | TCTAGTTGGTAAAAGGTCACACACTCGAAATGCG | 4.89
25 | CGAGCTAGGTCAGAACAGGACAGTGAAGGATGAT | 0.446
26 | TCGAGTTGGTTAGGGGCATTCAGAATGGCGTCGA | 1.84
27 | AATACAGGCTCATCGTAGGCCAGAGTACGCACAG | -0.438
28 | CCTATTAGTTGACCATAAGGGCAACCAAAGCTCG | 0.939
29 | GATACAGGGTCAGCTAGAGGCCAGAATATGGAAA | 3.19
30 | ACTTACGGGTCAACGAGGTTATAGCCCGCGTATA | 7.59
31 | ATCGAAAGGTCGACGATGTGAGTATACACCGTTT | 2.51
32 | GTACCAAGGTGAATAGGTCGGTGATGAGTAGGCG | 0.312
33 | CCTATTTGGTCAGGAGGTCACACACCGGATATGA | 4.05
34 | TCTGGTAGGTCAACGATGGTCAGCTAATCTGCTA | 2.2
35 | CGTGAAAGTTCAAGGTAACGTAACAGAAAGCAGC | 3.81
36 | GCTATTAGTTGAAAGTGCAACCGAATGATTCTCG | 0.133
37 | CATACAGGGTCAGCTAGGTCAGAGTAGGGACGGC | 5.76
38 | CCGACTAGGTTATGGGGCATTCAGGCAACGGTGA | -0.337
39 | GCTCGTAGATCAAGGTTAAGAAAGACTAAGCTAA | -0.0501
40 | CCTCGGAGGAAAACAGGAGGTCAGAGCTGCCAGA | 1.28
